Reference: PubChem BioAssay (Tox21)
Results filed as inconclusive are left out. The source made the active and inactive calls. Unless noted, the call rests on the fitted dose curve; in most records, active means well fitted curve in the direction sought with a large enough effect in the repeat runs; inconclusive means weak or mixed curves; inactive means no such curve, though single readings can be large; an effect the other way counts as inactive or inconclusive.

Tests used:
[1] = qHTS assay to identify small molecule agonists of the RXR signaling pathway - cell viability counter screen (AID 1159529);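 further: HEK 293T cells carrying an RXR-alpha UAS beta-lactamase reporter; series mostly up to about 77 µM; nearly all actives have a fitted effect of over 50% in size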
Method in brief: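 In this parallel viability measure, GeneBLAzer RXR-alpha HEK 293T cells (2% charcoal-stripped FBS) were given a 5 hr preincubation, treated with compounds 16 hr at 37 C, and read by CellTiter-Glo luminescence.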

[2] = qHTS assay to identify small molecule antagonists of the retinoid acid receptor (RAR) signaling pathway - cell viability counter screen (AID 1159551); further: nearly all actives have a fitted effect of over 35% in size
Method in brief: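 In this counter screen, the RARE-luciferase line C3RL4 was exposed for 6 h at 37 C and 5% CO2 to compounds with retinol at 1 uM final. Cellular ATP, read by luminescence, served as the viability measure.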

[3] = qHTS assay to identify small molecule antagonists of the retinoic acid receptor (RAR) signaling pathway (AID 1159552; further: nearly all actives have a fitted effect of over 50% in size)
Method in brief: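 C3RL4 RARE-luc cells, overnight plating; retinol 1 uM final added right after compound; 6 hr 37 C; luciferase read at 30 min RT.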

[4] = target: Luciferin 4-monooxygenase (Photinus pyralis) (UniProt P08659); assay: qHTS assay to identify small molecule inhibitors of firefly luciferase (AID 1224835); further: series mostly up to about 120 µM; nearly all actives have a fitted effect of over 25% in size
Luciferin 4-monooxygenase (Photinus pyralis), sequence (P08659 whole entry, looked up): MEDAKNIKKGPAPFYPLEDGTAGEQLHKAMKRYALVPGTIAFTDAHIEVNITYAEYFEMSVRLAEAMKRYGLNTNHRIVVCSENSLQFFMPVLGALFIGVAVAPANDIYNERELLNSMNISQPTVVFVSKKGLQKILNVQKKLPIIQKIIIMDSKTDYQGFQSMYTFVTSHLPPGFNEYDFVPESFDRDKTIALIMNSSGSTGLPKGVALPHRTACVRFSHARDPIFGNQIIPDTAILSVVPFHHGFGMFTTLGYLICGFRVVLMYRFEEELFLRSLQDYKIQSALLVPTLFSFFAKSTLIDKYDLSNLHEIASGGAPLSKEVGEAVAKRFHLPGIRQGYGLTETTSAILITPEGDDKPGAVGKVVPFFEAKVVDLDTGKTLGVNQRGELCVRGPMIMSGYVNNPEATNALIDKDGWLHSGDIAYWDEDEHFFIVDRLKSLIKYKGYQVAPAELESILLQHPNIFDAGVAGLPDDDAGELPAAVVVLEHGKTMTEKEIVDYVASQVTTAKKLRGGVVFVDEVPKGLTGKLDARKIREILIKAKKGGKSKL
Method in brief: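 Quantitative HTS format; KM concentrations of both substrates. Purified P. pyralis FLuc activity quantified from luminescence images.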

[5] = qHTS assay to identify small molecule agonists of the constitutive androstane receptor (CAR) signaling pathway - cell viability counter screen (AID 1224836); further: series mostly up to about 92 µM; nearly all actives have a fitted effect of over 45% in size
Method in brief: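 Using CellTiter-Fluor, viability of HepG2 cells harbouring hCAR and CYP2B6-2.2kb was measured following 23 h incubation with a 15-concentration compound series plus PK11195 (0.75 uM final).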

[6] = qHTS assay to identify small molecule antagonists of the constitutive androstane receptor (CAR) signaling pathway - cell viability counter screen (AID 1224837); further: series mostly up to about 92 µM; nearly all actives have a fitted effect of over 45% in size
Method in brief: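 CITCO at 50 nM final was added alongside compounds (15 concentrations) to double-stable hCAR/CYP2B6-2.2kb HepG2 cells. Following 23 hr at 37 C, cell viability was quantified by CellTiter-Fluor fluorescence intensity.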

[7] = qHTS assay to identify small molecule antagonists of the estrogen related receptor signaling pathway with the pleiotropic PPARgamma coactivator (PGC) from Tox21 10K library (AID 1224841; call rule not given here; further: series mostly up to about 92 µM; actives are mostly falling curves and most rising ones were filed inactive; nearly all actives have a fitted effect of over 50% in size)
Method in brief: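 One-Glo luminescence, measured after half an hour at room temperature, quantified reporter output of PGC/ERR cells. These had been plated at 2,000 per well, incubated 6 h, dosed with compounds in DMSO, then kept 18 h at 37 C.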

[8] = qHTS assay to identify small molecule agonists of the estrogen related receptor signaling pathway with the pleiotropic PPARgamma coactivator (PGC) from Tox21 10K library (AID 1224842); further: nearly all actives have a fitted effect of over 15% in size
Method in brief: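 PGC/ERR reporter cells (NTP line) were seeded 2,000 per well, rested 6 h at 37 C/5% CO2, then pin-dosed with compounds in DMSO for 18 h at 37 C; luciferase read by One-Glo luminescence after 30 min at room temperature.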

[9] = target: Thyrotropin receptor (Homo sapiens) (UniProt P16473); assay: qHTS assay to identify small molecule agonists of the thyroid stimulating hormone receptor (TSHR) signaling pathway (AID 1224843; calls by dose curve; further: nearly all actives have a fitted effect of over 45% in size)
Thyrotropin receptor (Homo sapiens), sequence (P16473 whole entry, looked up): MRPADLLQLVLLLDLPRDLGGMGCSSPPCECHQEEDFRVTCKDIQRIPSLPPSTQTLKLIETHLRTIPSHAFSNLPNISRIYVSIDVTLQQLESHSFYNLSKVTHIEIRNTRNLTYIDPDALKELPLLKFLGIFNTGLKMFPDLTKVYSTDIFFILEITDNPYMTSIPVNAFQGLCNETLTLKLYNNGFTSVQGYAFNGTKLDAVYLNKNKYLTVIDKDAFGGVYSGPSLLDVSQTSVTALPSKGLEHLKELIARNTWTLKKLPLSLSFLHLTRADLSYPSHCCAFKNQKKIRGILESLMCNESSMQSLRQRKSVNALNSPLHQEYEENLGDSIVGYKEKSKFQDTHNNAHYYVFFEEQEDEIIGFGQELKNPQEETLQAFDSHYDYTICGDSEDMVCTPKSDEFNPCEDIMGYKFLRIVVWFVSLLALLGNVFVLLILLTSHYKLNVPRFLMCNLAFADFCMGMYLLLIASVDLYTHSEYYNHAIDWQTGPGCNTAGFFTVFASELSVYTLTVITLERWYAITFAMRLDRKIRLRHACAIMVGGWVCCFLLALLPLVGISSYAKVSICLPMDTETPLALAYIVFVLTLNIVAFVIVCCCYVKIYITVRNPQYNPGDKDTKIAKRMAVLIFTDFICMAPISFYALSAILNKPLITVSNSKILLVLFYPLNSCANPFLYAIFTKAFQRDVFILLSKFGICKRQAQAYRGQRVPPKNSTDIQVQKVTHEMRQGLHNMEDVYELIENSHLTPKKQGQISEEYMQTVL
Method in brief: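 Using 15 concentrations per compound in triplicate, cAMP production was monitored in TSHR-HEK293 cells after 30 min compound incubation at RT; HTRF reagents followed, with fluorescence intensity recorded after 1 h.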

[10] = qHTS assay to identify small molecule agonists of the hypoxia (HIF-1) signaling pathway - cell viability counter screen (AID 1224844; calls by dose curve; further: nearly all actives have a fitted effect of over 50% in size)
Method in brief: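 In this counter screen, HRE-bla ME-180 cell viability after 17 hrs of compound exposure at 37C was read by CellTiter-Glo luminescence, multiplexed with the beta-lactamase reporter measurement.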

[11] = qHTS assay to identify small molecule antagonists of the estrogen related receptor (ERR) signaling pathway from Tox21 library - cell viability counter screen (AID 1224834); further: nearly all actives have a fitted effect of over 30% in size
Method in brief: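 Counter screen run in ERR cells (2,000 cells/well): cells pre-incubated 6 h, then treated with compounds for 17.5 h at 37 C. Fluorescence was read 30 min after CellTiter-Fluor addition.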

[12] = target: Nuclear receptor subfamily 1 group I member 3 (Homo sapiens) (UniProt Q14994); assay: qHTS assay to identify small molecule antagonists of the constitutive androstane receptor (CAR) signaling pathway (AID 1224838); further: nearly all actives have a fitted effect of over 40% in size
Nuclear receptor subfamily 1 group I member 3 (Homo sapiens), sequence (Q14994 whole entry, looked up): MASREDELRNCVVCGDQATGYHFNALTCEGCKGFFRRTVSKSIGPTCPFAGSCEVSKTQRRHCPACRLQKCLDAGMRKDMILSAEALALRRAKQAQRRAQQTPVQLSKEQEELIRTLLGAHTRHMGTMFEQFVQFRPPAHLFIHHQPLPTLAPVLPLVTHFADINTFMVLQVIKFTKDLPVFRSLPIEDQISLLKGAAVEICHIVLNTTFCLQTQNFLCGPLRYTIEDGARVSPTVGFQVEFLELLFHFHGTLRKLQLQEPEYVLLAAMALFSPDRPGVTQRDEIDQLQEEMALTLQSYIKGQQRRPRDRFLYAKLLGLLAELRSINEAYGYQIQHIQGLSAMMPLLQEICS
Method in brief: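 Inhibition of CITCO-driven (50 nM final) CYP2B6 reporter expression is measured in HepG2 cells stably carrying hCAR. Fifteen compound concentrations are applied for 24 h at 37 C, followed by luciferase luminescence.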

[13] = target: Nuclear receptor subfamily 1 group I member 3 (Homo sapiens) (UniProt Q14994); assay: qHTS assay to identify small molecule agonists of the constitutive androstane receptor (CAR) signaling pathway (AID 1224839); further: series mostly up to about 92 µM; nearly all actives have a fitted effect of over 15% in size
Method in brief: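 Double-stable HepG2 cells (hCAR, CYP2B6-2.2kb) seeded 4 h before compound addition. Exposure 24 h with 0.75 uM PK11195 final. Luciferase detected by ONE-Glo.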

[14] = qHTS assay to identify small molecule antagonists of the estrogen related receptor signaling pathway with the pleiotropic PPARgamma coactivator (PGC) from Tox21 10K library - cell viability counter screen (AID 1224840; active means well fitted cell-killing curve with a large enough effect in the repeat runs, not every such curve was filed as active; further: nearly all actives have a fitted effect of over 40% in size)
Method in brief: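 Readout: fluorescence intensity from CellTiter-Fluor after 30 min at 37 C/5% CO2. Preceded by 17.5 h treatment of PGC/ERR cells with DMSO-dissolved compounds, added 6 h post-seeding.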

[15] = qHTS assay to identify small molecule antagonists of the estrogen related receptor signaling pathway with the pleiotropic PPARgamma coactivator (PGC) cell viability counter screen (AID 1224822;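 further: series mostly up to about 46 µM; viability read after 17.5 h compound exposure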)
Method in brief: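 17.5 h compound treatment of PGC/ERR cells at 37 C; readout CellTiter-Fluor fluorescence; run alongside the PGC/ERR antagonist screen to flag cytotoxic compounds.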

Measured: Potency

CC(Cc1ccccc1)NCCn1cnc2c1c(=O)n(C)c(=O)n2C (configuration not stated)
not listed: [11] | [12] | [13] | [14] | [15]
inactive: all other assays above

C/C(=N\NC(=O)Nc1cc(F)cc(F)c1)c1ncccc1C(=O)O
not listed: [3] | [4] | [7] | [8] | [14] | [15]
inactive: all other assays above

CCCC(C)(COC(N)=O)COC(N)=O
not listed: [13] | [15]
inactive: all other assays above

ClCCCCl
not listed: [7] | [8] | [15]
inactive: all other assays above

NNC(N)=O
not listed: [7] | [8]
inactive: all other assays above
